# In paper PMC5540273 (PLoS ONE, 2017):
# System: T1, BIKE
# T1 construct: gene BMP2K
# Details: concentration: 1 μM, replicates: in singlicate; n = 1
# 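Also: KINOMEscan kinase panel screen.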
row,Compound,%Inh [%]
1,Cc1cccc(-c2cc(-c3c[nH]nc3-c3ccccn3)ccn2)c1 [GW679395],0
2,COc1ccc(-c2coc3ccc(-c4nnc(SCc5cccc(C#N)c5)o4)cc23)cc1,0
3,COc1ccc(CNC(=O)NC2CCN(c3ccnc(Nc4ccc(F)cc4)n3)C2)cc1 (stereo not drawn) [GSK1379706],0
4,COc1cc2ncn(-c3cc(OCc4ccncc4Br)c(C(N)=O)s3)c2cc1OC [GW854278],39
5,Cc1nnc(-c2ccc(C)c(-c3ccc(C(=O)O)cc3)c2)o1 [GW608005],0
6,COc1cc2ncn(-c3cc(OCCCc4ccccc4)c(C(N)=O)s3)c2cc1OC [GSK205189],36
7,Cc1cc(Nc2nc(-c3cccc(C)n3)nc3ccccc23)ccn1 [GW872411],0
8,Cc1ccc(-c2ccc3c(ccc4sc5c(c43)NC[C@@H](C)N=C5N(C)C)n2)cn1,0
9,CCc1ccc(-c2ccc3c(c2)-c2nn(C)cc2S(=O)(=O)N3C)cc1,0
10,Nc1n[nH]c2ncc(-c3ccccc3)cc12 [SB-517081],17
11,Nc1ncnc2c1ncn2-c1cccc2ccccc12 [SKF-97184],0
12,O=C(NCCNc1ccnc(Nc2ccc(F)cc2)n1)Nc1ccc2c(c1)OCO2 [GSK1379882],17
13,O=C(Nc1n[nH]c2nc(-c3ccccc3)c(Br)cc12)C1CC1 [SB-708998],28
14,Cl.NS(=O)(=O)c1cccc(Nc2cc(-c3ccc(F)cc3)n[nH]2)c1 [GW824645],0
15,O=C(Nc1ccc2c(c1)OCO2)NC1CCN(c2ccnc(NCc3ccc(F)cc3)n2)CC1 [GSK1379859],7
16,CC(C)(C)c1ccc(C(=O)Nc2cn3cc(-c4ccccc4)ccc3n2)cc1,0
17,C[C@@H]1CC[C@H](C(=O)NC2CCCCC2)CN1c1cc(-c2ccc3c(N)n[nH]c3c2)nc(N)n1 [GSK2291363],78
18,O=C(Nc1n[nH]c2nc(-c3ccccc3)c(Cl)cc12)C1CC1 [SB-734909],21

row,Compound,%Inh [%]
1,COC(=O)c1c(-c2ccccc2)c2cc(Br)ccc2c(=O)n1Cc1ccc(NC(=O)CCC(=O)O)cc1,0
2,O=C(Nc1n[nH]c2cc(-c3ccccc3F)ccc12)C1CC1 [SB-733371],41
3,Cc1nc(N(C)[C@H]2CN(C(=O)CC#N)CC[C@H]2C)c2cc[nH]c2n1,0
4,Cc1nn2c(=O)cc(N3CCOCC3)nc2n1Cc1cccc(Cl)c1Cl [GSK2342769],2
5,Cc1cccc(-c2nc(Nc3ccc4c(cnn4C)c3)c3ccccc3n2)n1 [GW876731],0
6,FC(F)(F)c1ccc(-c2ncn(CCCN3CCOCC3)c2-c2ccncc2)cc1 [SB-217780],13
7,COc1cc(Nc2ccnc3ccc(C(F)(F)F)cc23)cc(OC)c1OC [GW577382],0
8,CCS(=O)c1ccc(-c2coc3ccc(-c4nnc(C)o4)cc23)cc1 (stereo not drawn),0
9,O=c1cc(N2CCOCC2)nc2n(Cc3ccc(F)c(Cl)c3)ccn12 [GSK2297099],0
10,CCC(=O)c1c(-c2ccccc2)c2cc(Cl)ccc2c(=O)n1Cc1cc(S(C)(=O)=O)n(CCC(C)(C)O)n1,21
11,Cn1c(=O)c(F)c(Nc2ccc(I)cc2F)c2c(=O)n(OC[C@H](O)CO)cnc21,30
12,COc1cc(OC)cc(-c2cc3cnc(N)nc3nc2NC(=O)NC(C)(C)C)c1,0
13,Fc1cccc(CSc2nnc(-c3ccc4c(c3)CCO4)o2)c1,0
14,COc1cc(Nc2nccc(N3CCC(NC(=O)C4COc5ccccc5O4)C3)n2)cc(OC)c1OC (stereo not drawn) [GSK1379761],57
15,O=C1NC(=O)C(c2ccccc2)=C1Nc1cccc(O)c1 [SB-390534],4
16,CN(C)c1cc(-c2ccc3c(N)n[nH]c3c2)nc(N)n1 [GSK2219329],32
17,Cc1ccc(Oc2ccc(Nc3ncnc4cc[nH]c34)cc2C)cn1,4
18,CN1C(=O)C(Nc2ccccc2)=C(c2ccccc2)C1=O [SB-300079],0

# System: BLK
# Details: concentration: 1 μM, replicates: in singlicate; n = 1
row,Compound,%Inh [%]
1,Cc1cccc(-c2cc(-c3c[nH]nc3-c3ccccn3)ccn2)c1 [GW679395],32
2,COc1ccc(-c2coc3ccc(-c4nnc(SCc5cccc(C#N)c5)o4)cc23)cc1,0
3,COc1ccc(CNC(=O)NC2CCN(c3ccnc(Nc4ccc(F)cc4)n3)C2)cc1 (stereo not drawn) [GSK1379706],3
4,COc1cc2ncn(-c3cc(OCc4ccncc4Br)c(C(N)=O)s3)c2cc1OC [GW854278],11
5,Cc1nnc(-c2ccc(C)c(-c3ccc(C(=O)O)cc3)c2)o1 [GW608005],31
6,COc1cc2ncn(-c3cc(OCCCc4ccccc4)c(C(N)=O)s3)c2cc1OC [GSK205189],12
7,Cc1cc(Nc2nc(-c3cccc(C)n3)nc3ccccc23)ccn1 [GW872411],0
8,Cc1ccc(-c2ccc3c(ccc4sc5c(c43)NC[C@@H](C)N=C5N(C)C)n2)cn1,0
9,CCc1ccc(-c2ccc3c(c2)-c2nn(C)cc2S(=O)(=O)N3C)cc1,0
10,Nc1n[nH]c2ncc(-c3ccccc3)cc12 [SB-517081],13
11,Nc1ncnc2c1ncn2-c1cccc2ccccc12 [SKF-97184],6
12,O=C(NCCNc1ccnc(Nc2ccc(F)cc2)n1)Nc1ccc2c(c1)OCO2 [GSK1379882],7
13,O=C(Nc1n[nH]c2nc(-c3ccccc3)c(Br)cc12)C1CC1 [SB-708998],8
14,Cl.NS(=O)(=O)c1cccc(Nc2cc(-c3ccc(F)cc3)n[nH]2)c1 [GW824645],23
15,O=C(Nc1ccc2c(c1)OCO2)NC1CCN(c2ccnc(NCc3ccc(F)cc3)n2)CC1 [GSK1379859],43
16,CC(C)(C)c1ccc(C(=O)Nc2cn3cc(-c4ccccc4)ccc3n2)cc1,0
17,C[C@@H]1CC[C@H](C(=O)NC2CCCCC2)CN1c1cc(-c2ccc3c(N)n[nH]c3c2)nc(N)n1 [GSK2291363],52
18,O=C(Nc1n[nH]c2nc(-c3ccccc3)c(Cl)cc12)C1CC1 [SB-734909],0

row,Compound,%Inh [%]
1,COC(=O)c1c(-c2ccccc2)c2cc(Br)ccc2c(=O)n1Cc1ccc(NC(=O)CCC(=O)O)cc1,4
2,O=C(Nc1n[nH]c2cc(-c3ccccc3F)ccc12)C1CC1 [SB-733371],0
3,Cc1nc(N(C)[C@H]2CN(C(=O)CC#N)CC[C@H]2C)c2cc[nH]c2n1,18
4,Cc1nn2c(=O)cc(N3CCOCC3)nc2n1Cc1cccc(Cl)c1Cl [GSK2342769],18
5,Cc1cccc(-c2nc(Nc3ccc4c(cnn4C)c3)c3ccccc3n2)n1 [GW876731],0
6,FC(F)(F)c1ccc(-c2ncn(CCCN3CCOCC3)c2-c2ccncc2)cc1 [SB-217780],4
7,COc1cc(Nc2ccnc3ccc(C(F)(F)F)cc23)cc(OC)c1OC [GW577382],34
8,CCS(=O)c1ccc(-c2coc3ccc(-c4nnc(C)o4)cc23)cc1 (stereo not drawn),3
9,O=c1cc(N2CCOCC2)nc2n(Cc3ccc(F)c(Cl)c3)ccn12 [GSK2297099],13
10,CCC(=O)c1c(-c2ccccc2)c2cc(Cl)ccc2c(=O)n1Cc1cc(S(C)(=O)=O)n(CCC(C)(C)O)n1,12
11,Cn1c(=O)c(F)c(Nc2ccc(I)cc2F)c2c(=O)n(OC[C@H](O)CO)cnc21,9
12,COc1cc(OC)cc(-c2cc3cnc(N)nc3nc2NC(=O)NC(C)(C)C)c1,8
13,Fc1cccc(CSc2nnc(-c3ccc4c(c3)CCO4)o2)c1,0
14,COc1cc(Nc2nccc(N3CCC(NC(=O)C4COc5ccccc5O4)C3)n2)cc(OC)c1OC (stereo not drawn) [GSK1379761],16
15,O=C1NC(=O)C(c2ccccc2)=C1Nc1cccc(O)c1 [SB-390534],6
16,CN(C)c1cc(-c2ccc3c(N)n[nH]c3c2)nc(N)n1 [GSK2219329],2
17,Cc1ccc(Oc2ccc(Nc3ncnc4cc[nH]c34)cc2C)cn1,0
18,CN1C(=O)C(Nc2ccccc2)=C(c2ccccc2)C1=O [SB-300079],23
